About 83,000 compounds went through this panel and 20% of them were active in at least one assay; those are over-represented in the sample as a whole.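 Single-concentration screen, 48 h exposure, 96-well plates. Endpoint: percent growth. Below 10 = active.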 Calls of active or inactive are those of the source.
What was measured:
Test in all cases: NCI-60 one-dose screen, 48 h (100 = growth as untreated, 0 = no growth, -100 = all killed)
Conditions in all cases: 10 µM unless noted
NCI-H23 lung = tested on: NCI-H23 lung
NCI-H226 lung = tested on: NCI-H226 lung
NCI-H322M lung = tested on: NCI-H322M lung
NCI-H460 lung = tested on: NCI-H460 lung
HOP-92 NSCLC = tested on: HOP-92 NSCLC
NCI-H522 lung = tested on: NCI-H522 lung
A549/ATCC NSCLC = tested on: A549/ATCC NSCLC
786-0 renal = tested on: 786-0 renal
COLO 205 colon = tested on: COLO 205 colon
DU-145 prostate = tested on: DU-145 prostate
K-562 leukemia = tested on: K-562 leukemia
MALME-3M melanoma = tested on: MALME-3M melanoma
MDA-MB-231 breast = tested on: MDA-MB-231 breast
RXF 393 renal = tested on: RXF 393 renal
SF-268 CNS = tested on: SF-268 CNS
SF-295 CNS = tested on: SF-295 CNS
SF-539 CNS = tested on: SF-539 CNS
UACC-257 melanoma = tested on: UACC-257 melanoma
M14 melanoma = tested on: M14 melanoma
HOP-62 NSCLC = tested on: HOP-62 NSCLC

Measured: growth

CNCCCOc1c(Br)cc(CCNC(=O)/C(Cc2ccc(OC)c(Br)c2)=N/O)cc1Br
active: COLO 205 colon -58.6% | K-562 leukemia -21.6% | MALME-3M melanoma 1.79% | UACC-257 melanoma 4.02% | M14 melanoma -55.9%
inactive: NCI-H23 lung 62.7% | NCI-H226 lung 77.3% | NCI-H322M lung 70.3% | NCI-H460 lung 15.8% | HOP-92 NSCLC 40.9% | NCI-H522 lung 29.3% | A549/ATCC NSCLC 49.7% | 786-0 renal 40.6% | DU-145 prostate 61.2% | MDA-MB-231 breast 26.8% | RXF 393 renal 45.3% | SF-268 CNS 53% | SF-295 CNS 19.8% | SF-539 CNS 32.1%

Cc1cc(N2CCOCC2)nc(N(CCNc2ccnc3cc(Cl)ccc23)Cc2ccco2)n1
inactive: NCI-H23 lung 58% | NCI-H226 lung 60.5% | NCI-H322M lung 41.8% | NCI-H460 lung 47.3% | HOP-92 NSCLC 46.7% | NCI-H522 lung 13.9% | A549/ATCC NSCLC 50.7% | DU-145 prostate 53.4% | MALME-3M melanoma 62.8% | RXF 393 renal 10.6% | SF-268 CNS 71.8% | UACC-257 melanoma 49.8% | M14 melanoma 39.5%
active: 786-0 renal 5.93% | COLO 205 colon -4.11% | MDA-MB-231 breast 7.62% | SF-295 CNS 6.25% | SF-539 CNS -31.8%

Cl[C@@H]1CCO[C@H](c2cc3ccccc3c3ccccc23)C1
inactive: NCI-H23 lung 95.5% | NCI-H226 lung 89.8% | NCI-H322M lung 94.6% | NCI-H460 lung 99% | HOP-92 NSCLC 89.1% | NCI-H522 lung 82.6% | A549/ATCC NSCLC 93.6% | 786-0 renal 88.7% | COLO 205 colon 104% | DU-145 prostate 102% | K-562 leukemia 95.5% | MALME-3M melanoma 106% | MDA-MB-231 breast 90.2% | RXF 393 renal 98.8% | SF-268 CNS 97.9% | SF-295 CNS 96.4% | SF-539 CNS 95% | UACC-257 melanoma 93.4% | M14 melanoma 95.3%

CC(=O)c1ccc2c(c1)C1C=CCC1[C@H](c1cc3c(cc1Br)OCO3)N2 (some centres undefined)
active: NCI-H460 lung 7.92% | NCI-H522 lung -10.7% | COLO 205 colon -14% | DU-145 prostate -17% | K-562 leukemia 4.19% | RXF 393 renal -12.4% | SF-295 CNS -36.7% | SF-539 CNS -12.1% | M14 melanoma -7.21%
inactive: NCI-H226 lung 22.1% | NCI-H322M lung 64.8% | HOP-62 NSCLC 32.1% | HOP-92 NSCLC 16% | A549/ATCC NSCLC 23.4% | 786-0 renal 10.9% | MALME-3M melanoma 49.7% | MDA-MB-231 breast 16.9% | SF-268 CNS 40.6% | UACC-257 melanoma 75%

Cc1cn(-c2nc3c(c(NCc4ccccc4)n2)COCC3)c2cccc(C(N)=O)c12
inactive: NCI-H23 lung 58.8% [0.5 µM] | NCI-H226 lung 56.4% [0.5 µM] | NCI-H322M lung 98.8% [0.5 µM] | NCI-H460 lung 45.8% [0.5 µM] | HOP-92 NSCLC 87.7% [0.5 µM] | NCI-H522 lung 69.5% [0.5 µM] | A549/ATCC NSCLC 84% [0.5 µM] | 786-0 renal 40.9% [0.5 µM] | COLO 205 colon 87.8% [0.5 µM] | DU-145 prostate 87.6% [0.5 µM] | MALME-3M melanoma 82.9% [0.5 µM] | MDA-MB-231 breast 58.5% [0.5 µM] | RXF 393 renal 43.6% [0.5 µM] | SF-268 CNS 76.9% [0.5 µM] | SF-295 CNS 36.1% [0.5 µM] | SF-539 CNS 84.6% [0.5 µM] | UACC-257 melanoma 68.1% [0.5 µM] | M14 melanoma 55.2% [0.5 µM]

O=C(Nc1ccc(-n2ccc3c(NC(=O)c4ccccc4)ncnc32)cc1)c1ccc(Cl)c(C(F)(F)F)c1
active: NCI-H460 lung -30.5% | A549/ATCC NSCLC -40.8% | K-562 leukemia 7.82% | M14 melanoma 9.79%
inactive: NCI-H23 lung 56.5% | NCI-H226 lung 32.3% | NCI-H322M lung 44.1% | HOP-92 NSCLC 89.4% | NCI-H522 lung 11.3% | 786-0 renal 54.9% | COLO 205 colon 33.3% | DU-145 prostate 23.1% | MALME-3M melanoma 26.9% | MDA-MB-231 breast 12.2% | RXF 393 renal 19% | SF-268 CNS 18.7% | SF-295 CNS 11.7% | SF-539 CNS 31.9% | UACC-257 melanoma 46%

O=C(O)c1cn(C2CC2)c2cc(N3CCN(C(=O)CSc4nc(NS(=O)(=O)c5ccccc5)cc(=O)[nH]4)CC3)c(F)cc2c1=O
inactive: NCI-H23 lung 94.3% | NCI-H226 lung 96.2% | NCI-H322M lung 92.5% | NCI-H460 lung 96.2% | HOP-92 NSCLC 106% | NCI-H522 lung 95.6% | A549/ATCC NSCLC 110% | 786-0 renal 111% | COLO 205 colon 109% | DU-145 prostate 101% | MALME-3M melanoma 82.4% | MDA-MB-231 breast 100% | RXF 393 renal 112% | SF-268 CNS 93.7% | SF-295 CNS 104% | SF-539 CNS 98.1% | UACC-257 melanoma 95% | M14 melanoma 83.7%

N#Cc1c(N)nc(Cl)c(C#N)c1C(=O)c1ccccc1
inactive: NCI-H23 lung 67% | NCI-H226 lung 87.9% | NCI-H322M lung 96.5% | NCI-H460 lung 61.5% | HOP-92 NSCLC 74.2% | NCI-H522 lung 39.1% | A549/ATCC NSCLC 70.9% | 786-0 renal 37.8% | COLO 205 colon 61.6% | DU-145 prostate 52.1% | MALME-3M melanoma 42.3% | MDA-MB-231 breast 26.3% | SF-268 CNS 38.6% | SF-295 CNS 56.1% | SF-539 CNS 15.2% | UACC-257 melanoma 69.4% | M14 melanoma 35%
active: K-562 leukemia 5.81% | RXF 393 renal -2.56%

Source: PubChem BioAssay (NCI)
